Measurements from PubChem BioAssay AID1159580 (chemical genetic matrix, 2015).
Hit rate of the full screen: of about 5,500 compounds, about 2,000 (36%) were called active. Roughly 18% stayed inconclusive and do not appear here. Cut-off read from the data, not from the text of the source: active = normalized growth mostly below about 0.91 (no sharp cut-off); inconclusive = no clear call, values can overlap the other calls; inactive = mostly above about 0.92. The list shows a part of the results.

Assay: chemical genetic growth profiling, strain panel (AID 1159580);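 note: tested at 20 µM; growth read once vehicle control cultures reached saturation at 30 °C; 1 = growth at the plate median or of vehicle wells; lower values mean less growth of the strain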
Conditions: growth OD

Measured: normalized growth

CCOC(=O)C(Cc1ccc(O)cc1)NC(C)=O (configuration not stated)
inactive: S. cerevisiae deletion strains, locus YJR075W, strain HOC1, hits give low values 1.01 | S. cerevisiae deletion strains, locus YKL009W, strain mrt4, hits give low values 0.996 | S. cerevisiae deletion strains, locus YKL068W, hits give low values 1 | S. cerevisiae deletion strains, locus YKL085W, strain MDH1 (second series), hits give low values 1 | S. cerevisiae deletion strains, locus YKL085W, strain MDH1, hits give low values 1 | S. cerevisiae deletion strains, locus YKL160W, strain elf1, hits give low values 1.02 | S. cerevisiae deletion strains, locus YKL190W, strain CNB1, hits give low values 1.01 | S. cerevisiae deletion strains, locus YKR001C, strain vps1, hits give low values 0.995 | S. cerevisiae deletion strains, locus YKR026C, strain gcn3, hits give low values 1 | S. cerevisiae deletion strains, locus YKR091W, strain srl3, hits give low values 1 | S. cerevisiae deletion strains, locus YLL001W, strain dnm1, hits give low values 1.01 | S. cerevisiae deletion strains, locus YLL026W, hits give low values 0.997 | S. cerevisiae deletion strains, locus YLL041C, strain sdh2, hits give low values 1 | S. cerevisiae deletion strains, locus YLR027C, strain aat2, hits give low values 1 | S. cerevisiae deletion strains, locus YLR039C, strain RIC1, hits give low values 1.03 | S. cerevisiae deletion strains, locus YLR058C, strain SHM2, hits give low values 1.02 | S. cerevisiae deletion strains, locus YLR102C, strain apc9, hits give low values 1.01 | S. cerevisiae deletion strains, locus YLR113W, strain HOG1, hits give low values 1.01 | S. cerevisiae deletion strains, locus YLR221C, strain rsa3, hits give low values 0.987 | S. cerevisiae deletion strains, locus YLR258W, strain gsy2, hits give low values 1.01 | S. cerevisiae deletion strains, locus YLR262C, strain YPT6 (second series), hits give low values 0.968 | S. cerevisiae deletion strains, locus YLR262C, strain YPT6, hits give low values 1.01 | S. cerevisiae deletion strains, locus YLR268W, strain sec22, hits give low values 1.01 | S. cerevisiae deletion strains, locus YLR320W, strain mms22, hits give low values 0.994 | S. cerevisiae deletion strains, locus YLR330W, strain CHS5, hits give low values 1.01 | S. cerevisiae deletion strains, locus YLR342W, strain FKS1 (second series), hits give low values 1.07 | S. cerevisiae deletion strains, locus YLR342W, strain FKS1, hits give low values 1.01 | S. cerevisiae deletion strains, locus YLR357W, strain rsc2, hits give low values 1.01 | S. cerevisiae deletion strains, locus YLR370C, strain arc18, hits give low values 1 | S. cerevisiae deletion strains, locus YLR371W, strain rom2, hits give low values 1.02 | S. cerevisiae deletion strains, locus YLR384C, strain iki3, hits give low values 1 | S. cerevisiae deletion strains, locus YLR418C, strain cdc73, hits give low values 1 | S. cerevisiae deletion strains, locus YML016C, strain PPZ1, hits give low values 1.01 | S. cerevisiae deletion strains, locus YML032C, strain rad52, hits give low values 0.989 | S. cerevisiae deletion strains, locus YML120C, strain ndi1, hits give low values 1.01 | S. cerevisiae deletion strains, locus YML124C, strain tub3, hits give low values 0.999 | S. cerevisiae deletion strains, locus YMR058W, strain fet3, hits give low values 1.01 | S. cerevisiae deletion strains, locus YMR078C, strain ctf18, hits give low values 1.01 | S. cerevisiae deletion strains, locus YMR125W, strain sto1, hits give low values 0.995 | S. cerevisiae deletion strains, locus YMR129W, hits give low values 1.01 | S. cerevisiae deletion strains, locus YMR205C, strain PFK2, hits give low values 0.997 | S. cerevisiae deletion strains, locus YMR223W, strain ubp8, hits give low values 0.987 | S. cerevisiae deletion strains, locus YMR231W, strain pep5, hits give low values 1.01 | S. cerevisiae deletion strains, locus YMR263W, strain SAP30, hits give low values 1.01 | S. cerevisiae deletion strains, locus YMR307W, strain GAS1, hits give low values 1.06 | S. cerevisiae deletion strains, locus YNL067W, strain RPL9B, hits give low values 1.02 | S. cerevisiae deletion strains, locus YNL071W, strain lat1, hits give low values 1 | S. cerevisiae deletion strains, locus YNL128W, strain TEP1, hits give low values 1.02 | S. cerevisiae deletion strains, locus YNL153C, strain GIM3, hits give low values 1.01 | S. cerevisiae deletion strains, locus YNL183C, strain NPR1, hits give low values 0.879 | S. cerevisiae deletion strains, locus YNL209W, strain ssb2, hits give low values 0.996 | S. cerevisiae deletion strains, locus YNL233W, strain BNI4, hits give low values 1.01 | S. cerevisiae deletion strains, locus YNL248C, strain rpa49, hits give low values 0.999 | S. cerevisiae deletion strains, locus YNL250W, strain rad50, hits give low values 0.992 | S. cerevisiae deletion strains, locus YNL271C, strain bni1, hits give low values 0.993 | S. cerevisiae deletion strains, locus YNL298W, strain CLA4, hits give low values 1.01 | S. cerevisiae deletion strains, locus YNL307C, strain MCK1, hits give low values 1 | S. cerevisiae deletion strains, locus YNL322C, strain KRE1 (second series), hits give low values 1.05 | S. cerevisiae deletion strains, locus YNL322C, strain KRE1, hits give low values 1.01 | S. cerevisiae deletion strains, locus YNR049C, strain mso1, hits give low values 1.02 | S. cerevisiae deletion strains, locus YNR052C, strain pop2, hits give low values 0.993 | S. cerevisiae deletion strains, locus YOL006C, strain TOP1, hits give low values 1.06 | S. cerevisiae deletion strains, locus YOL012C, strain htz1 0.841 | S. cerevisiae deletion strains, locus YOL147C, strain pex11, hits give low values 0.997 | S. cerevisiae deletion strains, locus YOR001W, strain rrp6, hits give low values 0.949 | S. cerevisiae deletion strains, locus YOR061W, strain CKA2, hits give low values 1.02 | S. cerevisiae deletion strains, locus YOR069W, strain VPS5, hits give low values 1.01 | S. cerevisiae deletion strains, locus YOR070C, strain gyp1, hits give low values 1 | S. cerevisiae deletion strains, locus YOR080W, strain dia2, hits give low values 1.01 | S. cerevisiae deletion strains, locus YOR083W, strain WHI5, hits give low values 1.03 | S. cerevisiae deletion strains, locus YOR106W, strain vam3, hits give low values 1.04 | S. cerevisiae deletion strains, locus YOR136W, strain idh2, hits give low values 0.989 | S. cerevisiae deletion strains, locus YOR144C, strain elg1, hits give low values 1.01 | S. cerevisiae deletion strains, locus YOR184W, strain ser1, hits give low values 1.01 | S. cerevisiae deletion strains, locus YOR231W, strain MKK1, hits give low values 0.971 | S. cerevisiae deletion strains, locus YOR265W, strain rbl2, hits give low values 1 | S. cerevisiae deletion strains, locus YOR270C, strain vph1, hits give low values 1 | S. cerevisiae deletion strains, locus YOR290C, strain snf2, hits give low values 1.03 | S. cerevisiae deletion strains, locus YOR316C, strain cot1, hits give low values 1.02 | S. cerevisiae deletion strains, locus YPL051W, strain arl3, hits give low values 1.03 | S. cerevisiae deletion strains, locus YPL055C, strain LGE1, hits give low values 1.01 | S. cerevisiae deletion strains, locus YPL078C, strain atp4, hits give low values 1.02 | S. cerevisiae deletion strains, locus YPL106C, strain sse1, hits give low values 1.03 | S. cerevisiae deletion strains, locus YPL240C, strain hsp82, hits give low values 1 | S. cerevisiae deletion strains, locus YPL241C, strain CIN2, hits give low values 1.01 | S. cerevisiae deletion strains, locus YPL256C, strain CLN2, hits give low values 0.93 | S. cerevisiae deletion strains, locus YPR119W, strain clb2, hits give low values 1.01 | S. cerevisiae deletion strains, locus YPR141C, strain kar3, hits give low values 0.995 | S. cerevisiae deletion strains, locus YPR163C, strain tif3, hits give low values 1 | S. cerevisiae deletion strains, locus YPR167C, strain met16, hits give low values 1 | S. cerevisiae deletion strains, strain wtn01, hits give low values 1.01 | S. cerevisiae strains, strain wild type, hits give low values 1.01
